This is an account of results in the supplement of paper PMC12024424.

Molecules are shown by their SMILES. Structures can show the parent of a compound that is named as a salt.

This assay has as its system Staphylococcus aureus Sa2 (MRSA, cystic fibrosis isolate). Kind of assay: growth reduction vs untreated control (viable cell count); higher = stronger antibacterial activity; extreme values may be limits of the assay. To be noted: 0.1 mM; 24 h. As for the experimental part: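 Single-dose screen of the MedChem Express Drug Repurposing Library (0.1 mM, 1% DMSO) against planktonic MRSA S. aureus Sa2 (CF isolate) in TSB in 96-well plates, 37 °C aerobic, 24 h. Assays were run in triplicate and repeated twice.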
Turning to `Cc1c(Cl)cccc1Nc1ccccc1C(=O)O` [Tolfenamic Acid], the growth reduction stood at 99%.

In the case of `C#C[C@]1(O)CC[C@H]2[C@@H]3CCc4cc(OC5CCCC5)ccc4[C@H]3CC[C@@]21C` [Quinestrol], the growth reduction is 99%.

`NCCCC[C@H](NC(=O)[C@@H](NC(=O)[C@H](Cc1c[nH]c2ccccc12)NC(=O)[C@H](CCCCN)NC(=O)[C@H](CCCCN)NC(=O)[C@H](Cc1c[nH]c2ccccc12)NC(=O)[C@H](Cc1c[nH]c2ccccc12)NC(=O)[C@H](CCCCN)NC(=O)[C@@H](N)CCCCN)C(c1ccccc1)c1ccccc1)C(N)=O` returned a growth reduction of 100%.

Compound `Cc1c(Cl)c(C)[n+]([O-])c(Cl)c1-c1noc(-c2cc(O)c(O)c([N+](=O)[O-])c2)n1` [Opicapone] yielded a growth reduction of 100%.

As to `O=C(O)CNC(=O)c1c(=O)cc(CCc2ccccc2)n2[nH]cnc12` [Enarodustat], the growth reduction was found to be 92%.

For the compound `N#CC(c1ccc(Cl)cc1)c1c(Cl)cc(-n2ncc(=O)[nH]c2=O)cc1Cl` (configuration not stated) [Diclazuril], the growth reduction amounted to 100%.

Take `CC(C)(C)OC(=O)N[C@H]1CCCCC/C=C\[C@@H]2C[C@@]2(C(=O)NS(=O)(=O)C2CC2)NC(=O)[C@@H]2C[C@@H](OC(=O)N3Cc4cccc(F)c4C3)CN2C1=O` [Danoprevir]: the growth reduction came to 100%.

Compound `CC/C(=C(/c1ccc(/C=C/C(=O)O)cc1)c1ccc2[nH]ncc2c1)c1ccc(F)cc1Cl` [Brilanestrant] gave a growth reduction of 100%.

In turn, `O=C(NS(=O)(=O)c1ccc(Br)s1)c1ccc(Cl)cc1Cl` [Tasisulam] registered a growth reduction of 100%.

For the compound `C=C[C@@H]1C[C@]1(NC(=O)[C@@H]1C[C@@H](Oc2ncc(OC)c3ccc(Cl)cc23)CN1C(=O)[C@@H](NC(=O)OC(C)(C)C)C(C)(C)C)C(=O)NS(=O)(=O)C1CC1` [Asunaprevir], the growth reduction turned out to be 100%.

With `CC(/C=C/C=C(\C)C(=O)O)=C\C=C\C=C(C)\C=C\C=C(/C)C(=O)O` [Transcrocetin meglumine salt], the growth reduction was found to be 92%.

In turn, `Clc1ccc(COC(Cn2ccnc2)c2ccc(Cl)cc2Cl)cc1` (configuration not stated) [Econazole (nitrate)] displayed a growth reduction of 100%.

`COc1cc(NS(C)(=O)=O)ccc1Nc1c2ccccc2nc2ccccc12` [Amsacrine (hydrochloride)] had a growth reduction of 100%.

As to `CS(=O)(=O)c1ccc([C@@H](O)[C@@H](CF)NC(=O)C(Cl)Cl)cc1` [Florfenicol], the growth reduction was found to be 100%.

Consider `Cc1ccc(-c2c(C(=O)CCl)n(CCCO)c3ncnc(N)c23)cc1`, for which the growth reduction was 100%.

For the compound `O=C1Nc2ccc(Cl)cc2[C@@](C#CC2CC2)(C(F)(F)F)O1` [Efavirenz], the growth reduction was 98%.

`Oc1ccc2c(c1)CC[C@H](c1ccccc1)[C@@H]2c1ccc(OCCN2CCCC2)cc1` [Lasofoxifene (Tartrate)] gave a growth reduction of 100%.

With `Cc1cc(Nc2ncnc3ccc(NC4=NC(C)(C)CO4)cc23)ccc1Oc1ccn2ncnc2c1` [Tucatinib], the growth reduction worked out at 92%.

`C=CCc1ccc(O)c(-c2cc(CC=C)ccc2O)c1` [Magnolol] displayed a growth reduction of 100%.

As for `CC(C)/N=c1\cc2n(-c3ccc(Cl)cc3)c3ccccc3nc-2cc1Nc1ccc(Cl)cc1` [Clofazimine], the growth reduction is 100%.

`N[C@@H]1CC[C@@H](c2ccc(Cl)c(Cl)c2)c2ccccc21` [Dasotraline (hydrochloride)] came in with a growth reduction of 100%.

The compound `COc1ccc2c(c1OCc1ccccc1)C[C@@H](C(=O)O)N(C(=O)C(c1ccccc1)c1ccccc1)C2` [Olodanrigan] gave a growth reduction of 100%.

As to `NC(=O)N1c2ccccc2C[C@H](O)c2ccccc21` [Eslicarbazepine], the growth reduction amounted to 94%.

`Cc1cc(O[C@@H](CCC(F)(F)F)c2ccc(C(=O)NCCC(=O)O)cc2)cc(C)c1-c1ccc(C(C)(C)C)cc1` [Adomeglivant]: the growth reduction came to 100%.

As for `CC(C)(C)C#Cc1cc(N(C(=O)[C@H]2CC[C@H](C)CC2)[C@H]2CC[C@H](O)CC2)c(C(=O)O)s1` [Lomibuvir], the growth reduction was 95%.

`CCCCCCCCc1ccc(CCC(N)(CO)CO)cc1` [Fingolimod]: the growth reduction stood at 100%.

As for `Cc1ccc(C(=O)Nc2ccc(CN3CCN(C)CC3)c(C(F)(F)F)c2)cc1C#Cc1cnc2[nH]ncc2c1`, the growth reduction was found to be 100%.

`Cc1cccc(Nc2ccccc2C(=O)O)c1C` [Mefenamic acid] came in with a growth reduction of 100%.

`CN(C)CCOc1ccc(/C(=C(/CCCl)c2ccccc2)c2ccccc2)cc1` [Toremifene (citrate)] had a growth reduction of 100%.

As for `O=C(NC(=Nc1cc(C(F)(F)F)[nH]n1)Nc1cc(F)cc(Cl)c1)c1cccc(Cl)c1` [Parimifasor], the growth reduction stood at 100%.

As for `Cc1cc(Nc2ncc(Cl)c(Nc3ccccc3S(=O)(=O)C(C)C)n2)c(OC(C)C)cc1C1CCNCC1` [Ceritinib dihydrochloride], the growth reduction came out at 100%.

Consider `CSc1ccc2c(c1)N(CCC1CCCCN1C)c1ccccc1S2` (configuration not stated) [Thioridazine (hydrochloride)], for which the growth reduction amounted to 100%.

`O=C(O)C[C@H]1CCc2c1[nH]c1ccc(OCc3ccc(C4CCCC4)c(C(F)(F)F)c3)cc21` [Etrasimod] had a growth reduction of 100%.

In the case of `CCCCCCCCCCCC1=C(O)C(=O)C=C(O)C1=O` [Embelin], the growth reduction came to 100%.

For `O=C(O)c1ccccc1Nc1cccc(C(F)(F)F)c1` [Flufenamic acid], the growth reduction was 98%.

In the case of `OC(c1cc(C(F)(F)F)nc2c(C(F)(F)F)cccc12)C1CCCCN1` (configuration not stated) [Mefloquine (hydrochloride)], the growth reduction came to 100%.

`CC(C)COc1ccc(CNC(=O)N(Cc2ccc(F)cc2)C2CCN(C)CC2)cc1` [Pimavanserin] returned a growth reduction of 100%.
